Consider 40 compounds from PubChem BioAssay (NCI).

The panel holds about 79,000 compounds, 15% with a hit somewhere; the sample as a whole holds those more often. Activity calls are given as the source filed them. No stated cut-off is given here; in the data, active means growth inhibition above about 70%; inactive means the rest. Where a SMILES comes first, the peptide text is derived from it. [ ]: non-standard residue; d: D form. The star is where a group is joined. Cbz = O=C(OCc1ccccc1)*; Nva = CCC[CH](N)C(=O)O; OBn = c1ccc(CO*)cc1

The first assay in a line: NCI Yeast Anticancer Drug Screen. Data for the sgs1 mgt1 strain (AID 161).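 Further: 0% = growth of cultures given vehicle only.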 The settings on record: S. cerevisiae sgs1 mgt1 strain, at 50.0 µM, hits give high values. In a few lines:
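This yeast growth screen uses a strain with defined DNA-repair lesions; compound-treated growth is compared with vehicle-treated growth.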
With `CCCC(=O)c1ccc2c(ccc(=O)n2C)c1`, the growth inhibition was -5.2% (inactive).

As for `O=C(NC(CO)C(=O)N1CCCC1C(=O)OCc1ccccc1)OCc1ccccc1` (stereo not drawn) (Cbz-Ser-Pro-OBn; configuration not given here), the growth inhibition is 7.05% (inactive).

For `CN(C)CC1CCCC/C1=N\OC(=O)c1ccccc1` (stereo not given), the growth inhibition was 4.15% (inactive).

As for `CC(C)(C)C(C(N)=O)C(C)(C)C`, the growth inhibition was -6.1% (inactive).

In the case of `CC(=O)/C(N=Nc1ccccc1SCCC#N)=C(\C)O`, the growth inhibition was -8.1% (inactive).

In the case of `N#Cc1cccc(N(C(=O)c2ccccc2)c2ccccc2)n1`, the growth inhibition was -4.5% (inactive).

As to `Cc1nc(Nc2ccc(Cl)c(Cl)c2)sc1C(=O)/C=C/c1ccc2c(c1)OCO2`, the growth inhibition was 13.6% (inactive).

For the compound `CCCCN1C(=O)C(CC(=O)OCC)SC1=S` (stereo not given), the growth inhibition was -19.9% (inactive).

For the compound `NC(C(=O)O)C1CCCC1` (stereo not given), the growth inhibition was -20.8% (inactive).

For the compound `CN(C)c1ccc(C=C(C(=O)c2ccccc2)C(=O)c2ccccc2)cc1`, the growth inhibition is 0.75% (inactive).

Turning to `COC(=O)CCC(=O)NC1=C(NCc2ccccc2)C(=O)c2ccccc2C1=O`, the growth inhibition was 31.1% (inactive).

With `COC(=O)C1OCOC2C(CO)OCOC12` (stereo not given), the growth inhibition is -1.5% (inactive).

`CN(C)c1nc2ccc(Cl)cc2c(=O)[nH]1`: the growth inhibition is -14% (inactive).

On to `O=C1Nc2cccc3cc(NCC(O)CCCl)cc1c23` (stereo not given), for which the growth inhibition is 18.2% (inactive).

On to `O=C1CC23CC(=O)CC2(C1)c1ccccc1C3=O` (stereo not given), for which the growth inhibition was 4.65% (inactive).

For `NC(=S)NNC(=O)c1ccncc1`, the growth inhibition was 1.8% (inactive).

Take `CC[n+]1c([S-])nn(C)c1-c1cnccn1`: the growth inhibition was -9.05% (inactive).

As for `Cc1ccc(C(=O)N(C(C)C)C(C)C)cc1N=NN(C)C`, the growth inhibition is -31.1% (inactive).

For `Cc1ccc(NC(=O)CC2C(=O)Nc3ccccc3S2(=O)=O)c(C)c1` (stereo not given), the growth inhibition is -6.8% (inactive).

`C=CCNC(=O)NCCCC(NC(C)=O)C(=O)NCc1ccccc1` (stereo not given): the growth inhibition was -14.7% (inactive).

As for `COC(=O)[C@@H]1CCC(/C(C#N)=C2/CC[C@@H](C(=O)OC)N2)=N1`, the growth inhibition is 1.2% (inactive).

In the case of `N=c1c(C(=O)O)cccn1O`, the growth inhibition was 9.1% (inactive).

In the case of `O=C1CNS(=O)(=O)N1`, the growth inhibition is -16.5% (inactive).

On to `C/C(=N/NC(N)=O)C1=CCCCC1`, for which the growth inhibition is 6.35% (inactive).

As to `CC1(c2cccs2)C(=O)NC(=O)N1C(=O)CCl` (stereo not given), the growth inhibition was -6.65% (inactive).

With `O=C1/C(=C\C=C\c2ccccc2)CCC/C1=C/C=C/c1ccccc1`, the growth inhibition was 5.7% (inactive).

As to `O=[N+]([O-])c1ccc(N=N/C(Cc2ccccc2)=N\Nc2ccccc2)cc1`, the growth inhibition was -0.2% (inactive).

Take `O=C(NO)/C(CC(=O)c1ccc(O)cc1)=N\O`: the growth inhibition was -6.9% (inactive).

On to `CCOC(=O)c1nc2ccccc2nc1NCc1ccc(OC)cc1`, for which the growth inhibition is -30.4% (inactive).

As to `Cc1ccccc1C(=O)N(C(C)C)C(C)C`, the growth inhibition is 7.2% (inactive).

As to `CC(C)C(=O)NCc1ccccc1Sc1ccccc1CNC(=O)C(C)C`, the growth inhibition is -18.5% (inactive).

Take `CCC(=O)OCCCc1ccccc1`: the growth inhibition is 15.8% (inactive).

For the compound `O=C(COC(=O)C(CC(=O)c1ccccc1)Cc1ccccc1)c1ccc(-c2ccccc2)cc1` (stereo not given), the growth inhibition is 6% (inactive).

Consider `Cc1cc(=O)n2c(cc3cccccc32)n1`, for which the growth inhibition was -13.4% (inactive).

Turning to `CCCC(NC(=O)OCc1ccccc1)C(=O)NC(CCSC)C(N)=O` (stereo not given) (Cbz-[Nva]-Met-NH2; configuration not given here), the growth inhibition was -5.95% (inactive).

Take `O=C1NN(c2ccccc2)CCO1`: the growth inhibition was -5.25% (inactive).

`C[Si](C)(/C(=C/COCc1ccccc1)CCOC1CCCCO1)c1ccccc1` (stereo not given): the growth inhibition is -17.1% (inactive).

`C=CC1CC1(Cl)Cl` (stereo not given): the growth inhibition is -4.75% (inactive).

As to `CC/C(CCC(=O)OC)=N/Nc1ccc([N+](=O)[O-])cc1[N+](=O)[O-]`, the growth inhibition was 6.9% (inactive).

On to `CCC1CCCCC1O` (stereo not given), for which the growth inhibition was -30.5% (inactive).

The nature of a further assay: NCI Yeast Anticancer Drug Screen. Data for the cln2 rad14 strain (AID 165).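 Further: 0% = growth equal to vehicle treated cultures.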 The note with it: S. cerevisiae cln2 rad14 strain, at 50.0 µM, hits give high values. In a few lines: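 Growth inhibition, relative to vehicle-treated controls, is the read-out. The test organism is a yeast strain with defined genetic alterations, cln2 rad14.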
In the case of `CCCC(=O)c1ccc2c(ccc(=O)n2C)c1`, the growth inhibition was 38.1% (inactive).

On to `O=C(NC(CO)C(=O)N1CCCC1C(=O)OCc1ccccc1)OCc1ccccc1` (stereo not drawn) (Cbz-Ser-Pro-OBn; configuration not given here), for which the growth inhibition is 23.9% (inactive).

On to `CN(C)CC1CCCC/C1=N\OC(=O)c1ccccc1` (stereo not given), for which the growth inhibition was 6.25% (inactive).

For `CC(C)(C)C(C(N)=O)C(C)(C)C`, the growth inhibition is 14.4% (inactive).

As to `CC(=O)/C(N=Nc1ccccc1SCCC#N)=C(\C)O`, the growth inhibition is -28.6% (inactive).

`N#Cc1cccc(N(C(=O)c2ccccc2)c2ccccc2)n1`: the growth inhibition is 0.1% (inactive).

On to `Cc1nc(Nc2ccc(Cl)c(Cl)c2)sc1C(=O)/C=C/c1ccc2c(c1)OCO2`, for which the growth inhibition is -2.2% (inactive).

Consider `CCCCN1C(=O)C(CC(=O)OCC)SC1=S` (stereo not given), for which the growth inhibition is -7.8% (inactive).

On to `NC(C(=O)O)C1CCCC1` (stereo not given), for which the growth inhibition is -14% (inactive).

As to `CN(C)c1ccc(C=C(C(=O)c2ccccc2)C(=O)c2ccccc2)cc1`, the growth inhibition was 8.6% (inactive).

As to `COC(=O)CCC(=O)NC1=C(NCc2ccccc2)C(=O)c2ccccc2C1=O`, the growth inhibition is 36% (inactive).

Take `COC(=O)C1OCOC2C(CO)OCOC12` (stereo not given): the growth inhibition is -49.4% (inactive).

Turning to `CN(C)c1nc2ccc(Cl)cc2c(=O)[nH]1`, the growth inhibition was 3.55% (inactive).

With `O=C1Nc2cccc3cc(NCC(O)CCCl)cc1c23` (stereo not given), the growth inhibition is -5.8% (inactive).

For the compound `O=C1CC23CC(=O)CC2(C1)c1ccccc1C3=O` (stereo not given), the growth inhibition was 6.2% (inactive).

In the case of `NC(=S)NNC(=O)c1ccncc1`, the growth inhibition was 10.4% (inactive).

As to `CC[n+]1c([S-])nn(C)c1-c1cnccn1`, the growth inhibition was -13.9% (inactive).

Regarding `Cc1ccc(C(=O)N(C(C)C)C(C)C)cc1N=NN(C)C`, the growth inhibition is 12.2% (inactive).

As to `Cc1ccc(NC(=O)CC2C(=O)Nc3ccccc3S2(=O)=O)c(C)c1` (stereo not given), the growth inhibition was 20.6% (inactive).

In the case of `C=CCNC(=O)NCCCC(NC(C)=O)C(=O)NCc1ccccc1` (stereo not given), the growth inhibition was 6.75% (inactive).

With `COC(=O)[C@@H]1CCC(/C(C#N)=C2/CC[C@@H](C(=O)OC)N2)=N1`, the growth inhibition is -5.1% (inactive).

`N=c1c(C(=O)O)cccn1O`: the growth inhibition is -50.9% (inactive).

With `O=C1CNS(=O)(=O)N1`, the growth inhibition was 10.2% (inactive).

In the case of `C/C(=N/NC(N)=O)C1=CCCCC1`, the growth inhibition is 4.1% (inactive).

As to `CC1(c2cccs2)C(=O)NC(=O)N1C(=O)CCl` (stereo not given), the growth inhibition is -2.75% (inactive).

As to `O=C1/C(=C\C=C\c2ccccc2)CCC/C1=C/C=C/c1ccccc1`, the growth inhibition is 20.8% (inactive).

Consider `O=[N+]([O-])c1ccc(N=N/C(Cc2ccccc2)=N\Nc2ccccc2)cc1`, for which the growth inhibition is 22.6% (inactive).

As for `O=C(NO)/C(CC(=O)c1ccc(O)cc1)=N\O`, the growth inhibition is -11.2% (inactive).

In the case of `CCOC(=O)c1nc2ccccc2nc1NCc1ccc(OC)cc1`, the growth inhibition was 6.55% (inactive).

Consider `Cc1ccccc1C(=O)N(C(C)C)C(C)C`, for which the growth inhibition is -12.6% (inactive).

As to `CC(C)C(=O)NCc1ccccc1Sc1ccccc1CNC(=O)C(C)C`, the growth inhibition is -10% (inactive).

Consider `CCC(=O)OCCCc1ccccc1`, for which the growth inhibition is 9.25% (inactive).

On to `O=C(COC(=O)C(CC(=O)c1ccccc1)Cc1ccccc1)c1ccc(-c2ccccc2)cc1` (stereo not given), for which the growth inhibition is 30.8% (inactive).

`Cc1cc(=O)n2c(cc3cccccc32)n1`: the growth inhibition is -23.4% (inactive).

Consider `CCCC(NC(=O)OCc1ccccc1)C(=O)NC(CCSC)C(N)=O` (stereo not given) (Cbz-[Nva]-Met-NH2; configuration not given here), for which the growth inhibition was 5.6% (inactive).

Turning to `O=C1NN(c2ccccc2)CCO1`, the growth inhibition was -18.6% (inactive).

As for `C[Si](C)(/C(=C/COCc1ccccc1)CCOC1CCCCO1)c1ccccc1` (stereo not given), the growth inhibition is -10.9% (inactive).

On to `C=CC1CC1(Cl)Cl` (stereo not given), for which the growth inhibition is -50.2% (inactive).

Take `CC/C(CCC(=O)OC)=N/Nc1ccc([N+](=O)[O-])cc1[N+](=O)[O-]`: the growth inhibition was -22.6% (inactive).

With `CCC1CCCCC1O` (stereo not given), the growth inhibition was 7.35% (inactive).
